According to PubChem BioAssay (NCI):
About 79,000 compounds went through this panel and 15% of them were active in at least one assay; those are over-represented in the sample as a whole. The source made the active and inactive calls. No stated cut-off is given here; in the data, active means growth inhibition above about 70%; inactive means the rest.

Legend:
[1] = NCI Yeast Anticancer Drug Screen. Data for the rad52 strain (AID 147);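 further: 0% = growth of vehicle-treated control cultures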; settings: S. cerevisiae rad52 mutant growth inhibition, stronger effect = higher value
Summary of the method: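 Compounds are applied to a genetically defined yeast strain lacking normal DNA damage repair, and inhibition of growth is expressed relative to cultures given vehicle only.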

[2] = NCI Yeast Anticancer Drug Screen. Data for the wt1 strain (AID 149);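 further: 0% = growth of vehicle-treated wt1 cultures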; settings: S. cerevisiae wt1 strain (SPY 50644) growth inhibition, stronger effect = higher value
Summary of the method: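 Readout: yeast growth inhibition, normalised to vehicle controls, in the wt1 strain exposed to test compounds.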

[3] = NCI Yeast Anticancer Drug Screen. Data for the rad50EPP+ strain (AID 151);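 further: 0% = growth of vehicle-treated control cultures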; settings: S. cerevisiae rad50 mutant strain, stronger effect = higher value
Summary of the method: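 Compounds were applied to the rad50EPP+ yeast strain, which bears a defined DNA repair alteration, and growth inhibition was determined relative to vehicle-treated cultures.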

[4] = NCI Yeast Anticancer Drug Screen. Data for the mgt1 strain (AID 153); settings: S. cerevisiae mgt1 mutant growth inhibition, stronger effect = higher value
Summary of the method: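 Strain: mgt1 yeast, one of a set carrying defined DNA damage repair or cell cycle control alterations. Compound-treated growth compared with vehicle.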

[5] = NCI Yeast Anticancer Drug Screen. Data for the rad50 strain (AID 155);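 further: 0% = growth of vehicle-only cultures of the same strain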; settings: S. cerevisiae rad50 strain growth inhibition, stronger effect = higher value
Summary of the method: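 Compounds were tested on a yeast strain with an engineered DNA damage repair alteration; the reported value is growth inhibition normalised to vehicle treatment.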

[6] = NCI Yeast Anticancer Drug Screen. Data for the mec2-1 strain (AID 157); settings: S. cerevisiae mec2-1 strain, stronger effect = higher value
Summary of the method: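 Strain: mec2-1 (DNA repair/cell cycle alteration). Compound exposure, then growth measured; inhibition expressed relative to vehicle.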

[7] = NCI Yeast Anticancer Drug Screen. Data for the rad14 strain (AID 159);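 further: 0% = growth of vehicle-treated control cultures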; settings: S. cerevisiae rad14 strain growth inhibition, stronger effect = higher value
Summary of the method: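 Compound-treated yeast with a defined DNA-repair lesion; growth inhibition normalised to vehicle-treated cultures.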

[8] = NCI Yeast Anticancer Drug Screen. Data for the sgs1 mgt1 strain (AID 161);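 further: 0% = growth of cultures given vehicle only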; settings: S. cerevisiae sgs1 mgt1 strain, stronger effect = higher value
Summary of the method: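 Mutant yeast exposed to compound; growth scored against vehicle-only wells.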

[9] = NCI Yeast Anticancer Drug Screen. Data for the cln2 rad14 strain (AID 165);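 further: 0% = growth equal to vehicle treated cultures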; settings: S. cerevisiae cln2 rad14 strain, stronger effect = higher value
Summary of the method: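 Compounds are applied to the cln2 rad14 yeast strain, and growth is then compared with that of vehicle-treated cultures to give inhibition.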

[10] = NCI Yeast Anticancer Drug Screen. Data for the bub3 strain (AID 167); settings: S. cerevisiae bub3 mutant strain, stronger effect = higher value
Summary of the method: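 Growth of a checkpoint-deficient yeast mutant is measured after compound exposure. Values represent inhibition relative to vehicle.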

[11] = NCI Yeast Anticancer Drug Screen. Data for the wt2 strain (AID 169);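 further: 0% = growth of vehicle-treated yeast cultures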; settings: S. cerevisiae wt2 strain growth inhibition, stronger effect = higher value
Summary of the method: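 This strain belongs to a panel of yeast strains with defined genetic alterations in DNA damage repair or cell cycle control. Compounds are applied, and growth inhibition is measured against vehicle-treated cultures.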

[12] = NCI Yeast Anticancer Drug Screen. Data for the mlh1 strain (AID 171);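 further: 0% = growth of vehicle-treated control cultures of the same strain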; settings: S. cerevisiae mlh1 strain growth inhibition, stronger effect = higher value
Summary of the method: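 Growth of the mutant yeast strain after compound exposure, expressed as inhibition relative to vehicle-only controls.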

[13] = NCI Yeast Anticancer Drug Screen. Data for the sgs1 strain (AID 173);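 further: 0% = growth of vehicle-only control cultures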; settings: S. cerevisiae sgs1 mutant, stronger effect = higher value
Summary of the method: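 Growth of a yeast strain bearing a defined genetic alteration is measured after compound treatment. Inhibition is expressed relative to vehicle-only controls.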

[14] = NCI Yeast Anticancer Drug Screen. Data for the mlh1 rad18 strain (AID 175); settings: S. cerevisiae mlh1 rad18 strain growth inhibition, stronger effect = higher value
Summary of the method: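 Read-out is yeast growth inhibition, calculated against vehicle-only controls. The compound was applied to a strain engineered with DNA damage repair alterations.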

[15] = NCI Yeast Anticancer Drug Screen. Data for the rad18 strain (AID 177); settings: S. cerevisiae rad18 mutant growth inhibition, stronger effect = higher value
Summary of the method: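 Growth of the mutant yeast strain after compound exposure, normalised to vehicle-only cultures.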

[16] = NCI Yeast Anticancer Drug Screen. Data for the CLN2oe strain (AID 163);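 further: 0% = growth of vehicle-only control cultures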; settings: S. cerevisiae CLN2oe strain, stronger effect = higher value
Summary of the method: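 Growth of a genetically modified yeast strain is measured after compound exposure and compared with cultures given vehicle alone.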

[17] = at 5.0 µM (retest, dose inferred, filed as 0.5)
[18] = at 50.0 µM (retest, dose inferred, filed as 5.0)

Measured: growth inhibition

OCC1OC(OCC(O)C(O)C(O)C(/C=N/Nc2ccccc2)=N/Nc2ccccc2)C(O)C(O)C1O (stereo unspecified)
inactive: [1]; at 1.2 µM 2% | [1]; at 3.7 µM 9% | [1]; at 11.0 µM 16% | [1]; at 33.0 µM 18% | [1]; at 100.0 µM 45% | [2]; at 1.2 µM 4% | [2]; at 3.7 µM 17% | [2]; at 11.0 µM 21% | [2]; at 33.0 µM 24% | [2]; at 100.0 µM 28% | [3]; at 1.2 µM 9% | [3]; at 3.7 µM 30% | [3]; at 11.0 µM 38% | [3]; at 33.0 µM 40% | [3]; at 100.0 µM 37% | [4]; at 1.2 µM 3% | [4]; at 3.7 µM 12% | [4]; at 11.0 µM 11% | [4]; at 33.0 µM 11% | [4]; at 100.0 µM 5% | [5]; at 1.2 µM -5% | [5]; at 3.7 µM 13% | [5]; [17] 15% | [5]; at 11.0 µM 29% | [5]; at 33.0 µM 32% | [5]; [18] 22% | [5]; at 100.0 µM 55% | [6]; at 1.2 µM -2% | [6]; at 3.7 µM 16% | [6]; [17] 1% | [6]; at 11.0 µM 20% | [6]; at 33.0 µM 31% | [6]; [18] 13% | [6]; at 100.0 µM 68% | [7]; at 1.2 µM -1% | [7]; at 3.7 µM 1% | [7]; at 11.0 µM 4% | [7]; at 33.0 µM 9% | [7]; at 100.0 µM 28% | [8]; [17] 7% | [8]; [18] -2% | [9]; [17] 7% | [9]; [18] -1% | [10]; at 1.2 µM 2% | [10]; at 3.7 µM 9% | [10]; [17] 12% | [10]; at 11.0 µM 10% | [10]; at 33.0 µM 12% | [10]; [18] 41% | [10]; at 100.0 µM 47% | [11]; at 1.2 µM 1% | [11]; at 3.7 µM 7% | [11]; at 11.0 µM 20% | [11]; at 33.0 µM 17% | [11]; at 100.0 µM 17% | [12]; at 1.2 µM -2% | [12]; at 3.7 µM 4% | [12]; at 11.0 µM 8% | [12]; at 33.0 µM 11% | [12]; at 100.0 µM 30% | [13]; at 1.2 µM 3% | [13]; at 3.7 µM 13% | [13]; at 11.0 µM 16% | [13]; at 33.0 µM 19% | [13]; at 100.0 µM 35% | [14]; [17] 18% | [14]; [18] 31% | [15]; at 1.2 µM 7% | [15]; at 3.7 µM 25% | [15]; at 11.0 µM 30% | [15]; at 33.0 µM 39%
active: [5]; at 50.0 µM 99.2% | [6]; at 50.0 µM 99.5% | [8]; at 50.0 µM 93.3% | [9]; at 50.0 µM 99.3% | [10]; at 50.0 µM 99.2% | [14]; at 50.0 µM 99.4% | [15]; at 100.0 µM 81%

c1ccc2c(c1)sc1cc3ccncc3cc12
inactive: [1]; at 1.2 µM -2% | [1]; at 3.7 µM 7% | [1]; at 11.0 µM 17% | [2]; at 1.2 µM -7% | [2]; at 3.7 µM -4% | [2]; at 11.0 µM -9% | [2]; at 33.0 µM 17% | [3]; at 1.2 µM 7% | [3]; at 3.7 µM 21% | [3]; at 11.0 µM 63% | [4]; at 1.2 µM -2% | [4]; at 3.7 µM -3% | [4]; at 11.0 µM -2% | [4]; at 33.0 µM 11% | [5]; at 1.2 µM -6% | [5]; at 3.7 µM 7% | [5]; at 11.0 µM 29% | [6]; at 1.2 µM 1% | [6]; at 3.7 µM -1% | [6]; [17] 15% | [6]; at 11.0 µM 11% | [6]; at 33.0 µM 8% | [8]; [17] 12% | [16]; at 1.2 µM -2% | [16]; at 3.7 µM 0% | [16]; at 11.0 µM 7% | [16]; at 33.0 µM 26% | [9]; [17] 16% | [10]; at 1.2 µM -12% | [10]; at 3.7 µM -7% | [10]; [17] -4% | [10]; at 11.0 µM 0% | [10]; at 33.0 µM 19% | [11]; at 1.2 µM -4% | [11]; at 3.7 µM -2% | [11]; at 11.0 µM -3% | [11]; at 33.0 µM 10% | [12]; at 1.2 µM 6% | [12]; at 3.7 µM -6% | [12]; at 11.0 µM -1% | [12]; at 33.0 µM 19% | [13]; at 1.2 µM -2% | [13]; at 3.7 µM -7% | [13]; at 11.0 µM -7% | [13]; at 33.0 µM 34% | [14]; [17] 8% | [15]; at 1.2 µM -3% | [15]; at 3.7 µM -1% | [15]; at 11.0 µM 5% | [15]; at 33.0 µM 22%
active: [1]; at 33.0 µM 94% | [1]; at 100.0 µM 98% | [2]; at 100.0 µM 94% | [3]; at 33.0 µM 94% | [3]; at 100.0 µM 99% | [4]; at 100.0 µM 94% | [5]; [17] 93% | [5]; at 33.0 µM 89% | [5]; [18] 94% | [5]; at 50.0 µM 97.7% | [5]; at 100.0 µM 98% | [6]; [18] 96% | [6]; at 50.0 µM 98.2% | [6]; at 100.0 µM 89% | [8]; [18] 93% | [8]; at 50.0 µM 98.1% | [16]; at 100.0 µM 91% | [9]; [18] 96% | [9]; at 50.0 µM 96.2% | [10]; [18] 95% | [10]; at 50.0 µM 97.3% | [10]; at 100.0 µM 94% | [11]; at 100.0 µM 91% | [12]; at 100.0 µM 95% | [13]; at 100.0 µM 97% | [14]; [18] 94% | [14]; at 50.0 µM 97.4% | [15]; at 100.0 µM 97%
